# Measurements as given in PubChem BioAssay (Tox21).
# Results filed as inconclusive are left out. Entries that show only a call come without a potency. Active and inactive are the calls of the source. The call rests on the fitted dose curve.
# Target: 5-hydroxytryptamine receptor 2A (Homo sapiens) (UniProt P28223)
# Experiment: 5-hydroxytryptamine receptor 2A (HTR2A) small molecule agonists, cell-based qHTS assay (AID 1963587); further: nearly all actives have a fitted effect of over 30% in size
# Conditions: HTR2A-CHO cells, calcium flux fluorescence, agonist mode; series mostly up to 76.8 µM
# Description: National Center for Advancing Translational Sciences [NCATS]
# Division of Preclinical Innovation [DPI]
# U.S. Environmental Protection Agency [EPA]
# National Institutes of Environmental Health Sciences [NIEHS]
# National Toxicology Program [NTP]
# U.S. Food and Drug Administration [FDA]
# The HTR2A receptor is a subtype of the 5-HT2 receptor that belongs to the serotonin receptor family and is a G protein-coupled receptor (GPCR). The HTR2A-CHO cell line stably expressing human 5-hydroxytryptamine receptor 2A (HTR2A) can be used for screening agonists of interactions between 5-HT2 and its ligands. The HTR2A-CHO calcium flux assay is a homogeneous fluorescence-based assay for detecting the intracellular calcium level using FDSS kinetic plate reader system.
# HTR2A-CHO cells were dispensed at 2000 cells/3uL/well in 1536-well black-clear bottom plates using a Multidrop Dispenser. After the assay plates were incubated at a 37 C/5% CO2 incubator for 18 h, 3 uL of Dye Loading Buffer was transferred to the assay plate by a Flying Reagent Dispenser. The assay plates were incubated at 37 C for 1h. For agonist mode, 23 nL of compounds dissolved in DMSO, positive controls or DMSO only was transferred to the assay plate by a pin tool. The fluorescence intensity in the plates was measured using FDSS 7000EX kinetic plate reader for 2 min at 1 sec intervals.
# Potency means the concentration at half of the fitted maximal effect.
# Chain of 5-hydroxytryptamine receptor 2A (Homo sapiens) (P28223 whole entry, looked up): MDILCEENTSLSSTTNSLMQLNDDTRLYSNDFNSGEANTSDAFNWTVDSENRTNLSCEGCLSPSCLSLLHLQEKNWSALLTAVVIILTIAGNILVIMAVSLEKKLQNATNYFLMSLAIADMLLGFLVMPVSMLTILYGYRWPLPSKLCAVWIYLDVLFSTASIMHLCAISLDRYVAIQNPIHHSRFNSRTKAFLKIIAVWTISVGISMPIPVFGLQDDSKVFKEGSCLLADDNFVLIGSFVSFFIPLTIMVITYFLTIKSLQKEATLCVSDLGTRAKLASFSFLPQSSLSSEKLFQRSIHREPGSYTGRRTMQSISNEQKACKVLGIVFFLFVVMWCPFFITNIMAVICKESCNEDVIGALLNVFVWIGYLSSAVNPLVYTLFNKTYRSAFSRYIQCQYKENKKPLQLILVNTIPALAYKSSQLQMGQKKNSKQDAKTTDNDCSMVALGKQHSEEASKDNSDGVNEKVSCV
SMILES,Potency,activation
O=C(C(Cl)(Cl)Cl)C(Cl)(Cl)Cl,inactive,–
CC(=O)O.CC(=O)O.CC(=O)O.CC(=O)O.CC(=O)O.CC(=O)O.CC(=O)O.O.O.[Cr].[Cr].[Cr],inactive,–
CN=CNc1ccc(C)cc1C,inactive,–
CCOc1cccc(C2(N3CCN(c4ccccc4)CC3)CCC(C)CC2)c1 (stereo not given),inactive,–
Nc1c(Br)cc(Br)c2c1C(=O)c1ccccc1C2=O,–,-1.81% [at 15.9 µM] (inactive)
CCCCCCCCBr,inactive,–
CCCCN(CCCC)C(=S)S,inactive,–
Clc1ccc(Oc2ccccc2)cc1,inactive,–
O=P(O)(O)c1ccccc1,inactive,–
CCCCNP(N)(N)=S,inactive,–
CCOP(=O)(Sc1ccccc1)Sc1ccccc1,inactive,–
Oc1ccc(C2(c3ccc(O)cc3)CCCCC2)cc1,inactive,–
CCOC(C(=O)OCCN(C)C)(c1ccccc1)c1ccccc1,inactive,–
NNCCO,inactive,–
CC(C)Br,inactive,–
CC(C)(C)C(O)C(Oc1ccc(-c2ccccc2)cc1)n1cncn1 (stereo not given),inactive,–
ClC(Cl)C(Cl)(Cl)Cl,inactive,–
CCN1CCCC1CNC(=O)C(O)(c1ccccc1)c1ccccc1 (stereo not given),2.68 µM (active),–
Cc1cc(C)c(C(=O)P(=O)(C(=O)c2c(C)cc(C)cc2C)c2ccccc2)c(C)c1,inactive,–
Oc1cc(Cl)c(Cl)c(Cl)c1Cl,inactive,–

SMILES,Potency,activation
Cc1cc(C)c(C(=O)P(=O)(c2ccccc2)c2ccccc2)c(C)c1,24.5 µM (active),–
COP(=S)(OC)Oc1c(Cl)cc(C)cc1Cl,inactive,–
CN(CCCC(O)c1cccnc1)N=O (stereo not given),inactive,–
c1cncc([C@@H]2CCCCN2)c1,inactive,–
COCCOCCO,inactive,–
FC(Cl)(Cl)C(F)(Cl)Cl,inactive,–
CC(=O)[O-].CC(=O)[O-].CC(=O)[O-].[Sb+3],–,-0.125% [at 2.65 µM] (inactive)
O=C(Cl)C(Cl)(Cl)Cl,inactive,–
COC(C)(C)CCC[C@H](C)C/C=C/C(C)=C/C(=O)OC(C)C,inactive,–
CCOC(=O)CCl,inactive,–
O.O.O.O.O.O.O.O=S(=O)([O-])[O-].[Co+2],inactive,–
CNC(=O)O/N=C(\C)SC,inactive,–
O=C(Nc1ccccc1-c1ccc(Cl)cc1)c1cccnc1Cl,inactive,–
O=[N+]([O-])c1ccc2ccc3cccc4ccc1c2c34,inactive,–
[F][Sn]([c]1ccccc1)([c]1ccccc1)[c]1ccccc1,30.9 µM (active),–
CCOP(=S)(OCC)SCSc1ccc(Cl)cc1,inactive,–
NNCc1ccccc1,inactive,–
CC(C)N1C(=O)N(c2ccccc2)CSC1=NC(C)(C)C,inactive,–
CC(=O)OC(c1ccccc1)C(Cl)(Cl)Cl (stereo not given),inactive,–
Nc1n[nH]c(N)n1,inactive,–
